# From the OligoGym collection
# Target: OTP
# Experiment: pooled miR-30 sensor sort-seq; sequence = guide strand
# Settings: shRNA
# Also: reference of the scale not given here.
row,Sequence,sensor-assay potency score (higher = more potent)
1,TTACAAAAGAAAATTTTGCTTA,-0.204
2,TTCCTCGTCACATGACTGCTTT,-0.353
3,AACATATCACAAATTGACCAGT,-0.538
4,TTGACCAGTATGTAACAAGAAT,-1.1
5,TTTATCTACACAAAACATCCTA,0.114
6,TTATCTACACAAAACATCCTAT,-0.185
7,TTAAGTTAAAACATATCACAAA,-1.23
8,TTCTACACTCTCACACAGTTGT,0.376
9,TTTCTCTGTACAAAGTTGCAGG,-0.634
10,TTGGTAGCAATGCTTGTCCTCC,-0.441

# Target: OXGR1
# Experiment: as above
# Settings: shRNA
row,Sequence,sensor-assay potency score (higher = more potent)
1,TTCAGCATAATGATGGTGCTGC,0.6
2,TTGCATCTCACTGTTGAGCAGA,-0.0433
3,TGAATGATCACACAGTAGCGGA,-1.12
4,TAATTTTCTTTGCTTGCTCAAG,-1.24
5,TTACTTTGCATCTCACTGTTGA,0.106
6,TTGAAATGGAAGCTGAAGCGGA,0.195
7,TTGAGTTCATCCGAACTGGTGA,0.378
8,TACAACTGCACATCGAGTTTTG,-0.712
9,AATAGTATTGAGTTCATCCGAA,-0.145
10,TTTCTTTGCTTGCTCAAGGTTC,-0.282
11,TAATAGTATTGAGTTCATCCGA,-0.637
12,TACAGGTTGAAATGGAAGCTGA,-0.61

# Target: OXSR1
# Experiment: as above
# Settings: shRNA
row,Sequence,sensor-assay potency score (higher = more potent)
1,TATTGATTCTTTCACTCGGGGA,-0.811
2,TATCTGAGCCTTCGACACCAGA,-1.2
3,TTTCTTTATCTTGAACACCAGT,-0.815
4,TTTGATTGCCACTTTCTCCTTT,0.477
5,TAATCTTAGTACTAGACTGATT,-1.17
6,TTGTCTGTAAAAACAATCCAAA,-1.04
7,TTAATCTTAGTACTAGACTGAT,-0.309
8,TTGAAGAAATTCTTTATTCTTT,-0.617
9,TTTCTTGTGAACCTGATCCTGA,0.134
10,TTCATCATCACTCCACTCCCAG,-0.375
11,TCTTGGTTTCTTGTGAACCTGA,-0.403
12,TTTACTAACGGAACTCTGGGGA,0.644

# Target: P2RX3
# Experiment: as above
# Settings: shRNA
row,Sequence,sensor-assay potency score (higher = more potent)
1,TTTCTCAGAAACGCTGTCGAGC,-0.254
2,TACCTGGTAAGCCTTCTCGTGC,-1.6
3,TCAGTAACAATCATCTTGGTGA,0.681
4,TTCCACTGTGTCCACCTCCGTG,-1.06
5,TTGATGATCCCGATGGTCCAGC,-0.677
6,TTGTCCAAGTCGCACACCCAGC,-1.44
